IkB sig inh: inhibitors of IkB signaling in ABC-DLBCL cells; ABC-DLBCL IkBa-CBG/CBR dual luciferase ratio, 4 h; response scale: scaled: untreated 0%, proteasome inhibitor 100%; AID 445; Potency, µM (highest dose often 57.1 µM), without a hit: at the top dose IkBa stabilization activation; 110,000 tested, 0.04% active; active = well fitted curve in the direction sought with a large enough effect in the signal ratio, not every such curve was filed as active; inconclusive = small, poorly fitted or top-dose-only effect, or a change in a side signal; the % refers to the signal ratio;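 also: potency is read from the fitted curve at half-maximal effect; the direction sought is a rising ratio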
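Curves were fitted separately to fusion (green), unfused (red) and ratio luminescence, then classed by r2, magnitude and activity. Cells: OCI-Ly3, 4 h compound plus doxycycline at 37C; 10 uM MG-132 defined full response.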
Luciferase inh: inhibitors of firefly luciferase. P08659. AID 411. 72,000 tested, 2.2% active. purified firefly luciferase, luminescence, 8 min. Potency, µM (titrated, usually from 57.1 µM), for inactives: at the highest dose activity change, negative = inhibition, most hits filed as inhibitors; also: potency is read from the fitted curve at half-maximal effect; % is scaled to controls: 0 for no effect and ±100 for the full control effect; nearly all actives have a fitted effect of over 40% in size
Target sequence (P08659 whole entry, looked up): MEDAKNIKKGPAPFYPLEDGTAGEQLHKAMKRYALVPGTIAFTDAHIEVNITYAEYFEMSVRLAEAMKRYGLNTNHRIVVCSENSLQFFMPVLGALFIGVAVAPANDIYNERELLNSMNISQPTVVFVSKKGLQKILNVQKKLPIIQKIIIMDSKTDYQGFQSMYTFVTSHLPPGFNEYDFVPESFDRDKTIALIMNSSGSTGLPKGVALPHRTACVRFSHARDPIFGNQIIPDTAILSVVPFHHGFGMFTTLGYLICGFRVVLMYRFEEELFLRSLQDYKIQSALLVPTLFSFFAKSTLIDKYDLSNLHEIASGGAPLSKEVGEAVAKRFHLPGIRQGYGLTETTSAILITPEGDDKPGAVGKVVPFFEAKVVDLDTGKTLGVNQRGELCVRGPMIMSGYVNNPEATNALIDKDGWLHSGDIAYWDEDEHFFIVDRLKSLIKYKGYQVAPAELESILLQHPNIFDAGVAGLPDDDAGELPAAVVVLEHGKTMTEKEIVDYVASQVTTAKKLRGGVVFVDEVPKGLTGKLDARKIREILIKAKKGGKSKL
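Titration-based qHTS; buffer 50 mM imidazole pH 7.2, 50 mM KCl, 7 mM MgCl2, 10 uM ATP, 0.01% Tween 20, 0.05% BSA; luciferase/luciferin detector mix added after compound; 8 min, ambient; luminescence.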
IMPase cell inh: membrane-permeable compound that blocks inositol monophosphatase; inhibition (IP1 accumulation), % at 46.1 µM; CHO-M1 cells, IP1 accumulation, HTRF TR-FRET ratio; P97697; 120,000 tested, under 10 active; active = well fitted curve in the direction sought with a large enough effect in the signal ratio, not every such curve was filed as active; inconclusive = small, poorly fitted or top-dose-only effect, or a change in a side signal; inactive = no such curve, though single readings can be large or run the other way; the % refers to the signal ratio;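 also: cells stimulated with carbachol in lithium chloride buffer; plate controls were DMSO basal wells for no effect and reference inhibitor wells for full effect; higher means more IMPase inhibition seen as more IP1 and lower FRET ratio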
Target sequence (P97697 whole entry, looked up): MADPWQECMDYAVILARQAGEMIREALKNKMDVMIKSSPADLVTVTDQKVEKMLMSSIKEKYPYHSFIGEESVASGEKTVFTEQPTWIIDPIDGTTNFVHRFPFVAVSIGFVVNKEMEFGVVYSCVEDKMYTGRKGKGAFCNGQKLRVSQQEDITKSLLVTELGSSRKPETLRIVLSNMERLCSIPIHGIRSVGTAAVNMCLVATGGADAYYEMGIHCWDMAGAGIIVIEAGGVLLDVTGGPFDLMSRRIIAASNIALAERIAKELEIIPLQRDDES
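Measured: the HTRF emission ratio (665/620 nm) plus the 620 nm donor channel, each fitted to the Hill equation to give AC50. Cells were CHO-M1 given compounds up to 46 uM and a 30 min carbachol stimulation at 37C.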
Imprint erasure: inducers of genomic imprint erasure in mouse ES cells. mouse ES Peg3-LacZ reporter, beta-gal luminescence, 40 h. Potency, µM (titrated, usually from 60.7 µM), for inactives: at the top dose activity change, positive = activation, actives largely listed as activators. 110,000 tested, 0.02% active. AID 1948; also: potency is read from the fitted curve at half-maximal effect
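Readout: BetaGlo luminescence (5 min, room temp) for LacZ from the normally silent maternal Peg3 allele in female Peg3LacZ-Neo ES cells. Cells 300/well, 40 h, 37C, 5% CO2. Data normalized per plate to negative controls.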
p53ts 32C kill: cytotoxicity in p53ts cells at permissive temperature. H1299-p53A138V at 32C, ATP luminescence viability, 24 h. Potency, µM (series often up to 46.1 µM), for the others: top-dose activity change, negative = cytotoxicity, hits mostly cytotoxic. 130,000 tested, 0.93% active;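 also: potency is read from the fitted curve at half-maximal effect; 0% = DMSO and -100% = full killing by reference compound; nearly all actives have a fitted effect of over 55% in size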
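Viability by ATPlite luminescence after 24 h compound treatment (up to 46 uM) at the permissive 32C. Cells are H1299 carrying p53 A138V. Scale runs from DMSO basal to 100 uM tamoxifen as full kill; AC50 from Hill fits.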
p53ts 39C kill: cytotoxicity in p53ts cells at nonpermissive temperature | 130,000 tested, 1.5% active | H1299-p53A138V viability at 39C, ATP luminescence, 24 h | Potency, µM (top dose mostly 46.1 µM), for the others: at the highest dose activity change, negative = cell killing, usual class: cytotoxic; also: potency is read from the fitted curve at half-maximal effect; % is scaled to controls: 0 for no effect and ±100 for the full control effect; nearly all actives have a fitted effect of over 55% in size
Numbers without * were called inactive; ? = inconclusive; nt = not tested or not shown; [ ] = dose if it differs, or a comment. This excerpt belongs to a sample that is enriched for hits. Unless noted, calls follow the shape of the dose curve; as a rule, active = well fitted curve in the direction sought with a large enough effect; inconclusive = small, poorly fitted or top-dose-only effect, or another doubt; inactive = no such curve, though single readings can be large; an effect the other way counts as inactive or inconclusive.

SMILES	IkB sig inh	Luciferase inh	IMPase cell inh	Imprint erasure	p53ts 32C kill	p53ts 39C kill
COc1ccc(OCc2cccc(C(=O)Nc3cc(C)on3)c2)cc1	nt	nt	9.1	nt	-4.2%	6.8%
N#C/C(=C\c1ccc(-c2ccc(F)cc2F)o1)c1nc2ccccc2[nH]1	-11.2%	nt	-9.5	-13.3%[10.9 µM]	15.8µM*	6.31µM*
Clc1ccc(-n2ncc3c(NC4CCCC4)ncnc32)cc1	?	nt	nt	-14.0%[10.9 µM]	12.6µM*	15.8µM*
O=C(/C=C/Nc1ccc(F)cc1)c1ccco1	?	3.16µM*	6.7	-23.3%	7.94µM*	12.6µM*
O=C(Nc1ccccc1)c1ccn[nH]1	nt	nt	2.8	nt	nt	nt
CCOc1ccc(CNC(=O)c2ccc(NC(=O)c3nsc4ccccc34)cc2)cc1	?	nt	nt	-10.2%[10.9 µM]	-25.5%	-28.5%
COc1cccc(-c2nccc(N(C)Cc3ccco3)n2)c1	-1.1%[11.4 µM]	-9.9%[2.29 µM]	nt	-60.5%	10µM*	10µM*
COc1cc(/C=N/O)ccc1OCc1ccc(C(=O)O)cc1	nt	0.316µM*	7.1	nt	8.91µM*	8.91µM*
COc1ccc2c(c1)[N+](=O)C(/C(C)=N/NC(N)=S)=C(C)[N+]2=O	nt	nt	nt	-1.2%[10.9 µM]	nt	nt
CC(=O)Nc1nc(COc2ccc3ccccc3c2)cs1	nt	nt	6.0	nt	nt	nt
O=C(NCCN1CCCCC1)c1ccc(Cn2c(SCc3ccc(F)cc3)nc3cccnc32)cc1	?	nt	nt	-10.1%[10.9 µM]	7.94µM*	7.94µM*
O=C1OC(=O)c2c(Cl)c(Cl)c(Cl)c(Cl)c21	-0.3%	nt	nt	-0.3%	6.0%[1.84 µM]	-13.6%
Cc1c(/C=N\NC(=O)C2COc3ccccc3O2)c2ccccc2n1C (stereo unspecified)	nt	nt	6.3	nt	nt	-9.9%
O=C(Nc1ccc(N2CCOCC2)c(Cl)c1)c1ccco1	3.7%	12.6µM*	-3.7	-35.3%	12.6µM*	15.8µM*
Cc1sc2nc(C)n(/N=C/c3ccc(O)cc3)c(=O)c2c1C	nt	nt	0.4	nt	nt	nt
O=C(Nc1ccc2nc(-c3cccs3)[nH]c2c1)c1cccs1	?	12.6µM*	10.0	-6.9%	?	?
CCCNC(=O)c1ccc2c(c1)N=C(CCC)c1ccccc1S2	?	nt	5.7	-17.5%[10.9 µM]	?	-21.2%
COCCCNC(=O)c1ccc(Cn2c(SCc3ccc(F)cc3)nc3cccnc32)cc1	nt	nt	nt	nt	11.2µM*	nt
COc1ccc(C(=O)Nc2cccc(OC)c2)cc1	?	7.94µM*	8.6	-91.7%	10µM*	12.6µM*
O=C(NC1CCCCC1)c1cc2c(Cl)nc3ccccc3c2s1	1.0%	nt	nt	-5.3%[10.9 µM]	4.3%	4.0%
O=c1cc(-c2ccccc2)oc2c(O)c(O)ccc12	nt	nt	nt	-35.7%	?	12.6µM*
CCn1nc(C(=O)OCC(=O)c2ccc3c(c2)OCCO3)c2ccccc2c1=O	-0.4%	12.6µM*	-0.6	-7.3%	-14.5%	-14.1%
CC(C)(C)NC(=O)Nc1ccc2nccnc2c1	-2.1%	15.8µM*	-13.2	-33.7%	?	?
O=[N+]([O-])c1cc(Cc2cc([N+](=O)[O-])c3cccnc3c2O)c(O)c2ncccc12	5.01µM*	-0.1%[11.4 µM]	nt	-1.4%[10.9 µM]	-10.1%[9.22 µM]	-11.5%[9.22 µM]
Cc1cccc(-c2nc(CCNC(=O)Cc3ccccc3)cs2)c1	-3.3%	nt	nt	1.6%[10.9 µM]	-0.4%	?
SMILES	IkB sig inh	Luciferase inh	IMPase cell inh	Imprint erasure	p53ts 32C kill	p53ts 39C kill
O=C(Cn1c(=O)nc(-c2ccccc2)c2ccccc21)NCc1ccc(Cl)cc1	?	nt	nt	-7.8%[10.9 µM]	-9.3%	?
Cc1ccc2nc(SCC(=O)c3cc(C)n(C)c3C)[nH]c2c1	nt	nt	7.6	nt	nt	nt
c1cnc2c(OCc3nc4ccccc4[nH]3)cccc2c1	?	20µM*	-0.5	-21.7%	-25.6%	?
Cc1ccc(C(=O)/C=C/Nc2cccc(O)c2)cc1	nt	2.51µM*	-5.2	nt	nt	nt
Cn1c(NCc2c[nH]c3ccccc23)nc2ccccc21	-0.3%	25.1µM*	-1.0	-35.4%	?	-28.9%
Cc1c(/C=C/C(=O)c2cccs2)cnn1C	nt	nt	7.1	nt	-9.3%	-9.9%
O=C(c1csnn1)N1CCC[C@@]2(CCN(Cc3ccccc3)C2)C1	-2.6%[11.4 µM]	0.6%[11.4 µM]	nt	nt	-5.7%	12.1%
Cc1nc2c(C(=O)NCCCN(CC(C)C)CC(C)C)cnn2c(C)c1Cc1c(F)cccc1Cl	?	nt	nt	-16.7%[10.9 µM]	8.3%	-2.3%
CNC(=O)[C@@H]1O[C@@H](n2cnc3c(NCc4cccc(I)c4)ncnc32)[C@H](O)[C@@H]1O	?	2.8%	1.4	nt	6.2%	-18.0%
CCCCOc1ccccc1C1CC(=O)Nc2cc(OC)c(OC)cc21 (stereo unspecified)	0.5%	nt	nt	-10.5%[10.9 µM]	12.2%	-10.9%
COc1ccc(C(=O)COC(=O)c2cccc(NC(=O)c3ccc(OC)c(OC)c3)c2)cc1	?	nt	6.9	-75.2%[10.9 µM]	?	15.8µM*
COC(=O)c1nn(-c2ccc(-c3ccccc3)cc2)cc1O	?	3.16µM*	-6.3	-85.6%	7.94µM*	?
CN(C)c1nc(-c2cccc(C#N)c2)nc2ccccc12	-3.8%[11.4 µM]	-14.9%[2.29 µM]	nt	-15.8%	1.3%	-15.4%
O=C(NCC1CCCO1)c1ccccc1-c1nc(-c2ccc(Cl)cc2)no1 (stereo unspecified)	-1.3%	?	8.8	-10.4%	-16.5%	-15.0%
O=C1CC(c2cccs2)Sc2nc3ccccc3n21 (stereo unspecified)	?	15.8µM*	0.5	-13.5%	-16.4%	-14.3%
COc1ccc(OC)c(S(=O)(=O)Nc2ccc(O)c3ccccc23)c1	?	-5.0%	14.0	-27.6%	?	10µM*
CCc1ccc(NC(=O)Cn2c(=O)n(-c3ccccc3)c(=O)c3ccc(C(=O)NCc4ccc5c(c4)OCO5)cc32)cc1	1.0%	nt	nt	-8.1%[10.9 µM]	-21.3%	15.8µM*
OCCNCCCOc1cccc(Cl)c1Cl	-0.6%	0.6%	-11.6	-33.9%	?	12.6µM*
CN=c1scc(C)n1/N=C/c1ccc(O)cc1	-0.3%	12.6µM*	4.7	-47.7%	7.94µM*	?
CCn1nnc(NC(=O)c2ccc(C(C)(C)C)cc2)n1	-1.7%	12.6µM*	0.5	nt	2.51µM*	5.01µM*
C=CC[C@@H]1C=C[C@@H](O/N=C\c2ccc(C(=O)N3[C@H](c4ccc(C)cc4)[C@@H](C)CC[C@H]3C(=O)OC)cc2)[C@@H](CO)O1	nt	1.4%[11.4 µM]	nt	nt	9.6%[9.22 µM]	4.2%[9.22 µM]
O=C(CC1S/C(=N/N=C/c2cccs2)NC1=O)Nc1ccc(Cl)c(Cl)c1 (stereo unspecified)	nt	nt	6.0	nt	nt	8.0%
O=C1O/C(=C\Br)CC[C@@H]1c1cccc2ccccc12	4.8%	1.1%	7.2	nt	20µM*	20µM*
c1ccc2cc(OCc3nc4ccccc4[nH]3)ccc2c1	nt	nt	-0.7	nt	10µM*	12.6µM*
COc1ccc(/C=C/C(=O)Nc2ccccc2C(F)(F)F)cc1OC	nt	nt	5.5	nt	nt	nt
